Where a name gives a salt, the structure may show the parent alone.
These compounds were tested on Saccharomyces cerevisiae BY4741 SeMeCo community (assay: z-score of subpopulation abundance vs DMSO median, subpopulation auxotrophic for UM; higher = larger share of this subpopulation than in DMSO controls). Conditions: 10 µM; 24 h; SM minimal medium; subpopulation (auxotrophy): UM.
Protocol: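 Fluorescent four-plasmid SeMeCo (self-establishing metabolically cooperating S. cerevisiae BY4741 community; plasmids pH-mRuby2, pL-mWasabi, pU-eCFP, pM-TagRFP657) was grown 24 h in minimal SM medium with each Selleck FDA-approved drug at 10 µM in 384-well plates. Cells were fixed and imaged by high-content confocal microscopy. For each auxotrophic subpopulation (and the prototroph), a z-score gives the deviation from the DMSO vehicle-control population median.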

Compound | z-score of subpopulation abundance
C[CH2][Hg][S]c1ccccc1C(=O)[O-].[Na+] [Thimerosal] | 6.06
COc1ccc2c(c1)[C@]13CCCC[C@@H]1[C@H](C2)N(C)CC3 [Dextromethorphan hydrobromide hydrate] | -0.52
CC[C@H]1[C@@H]2C[C@H]3[C@@H]4N(C)c5ccccc5[C@]45C[C@@H]([C@@H]2[C@H]5O)N3[C@@H]1O [Ajmaline] | -0.04
C=CN1CCCC1=O.II [Povidone iodine] | 0.16
Cc1cc(C(C#N)c2ccc(Cl)cc2)c(Cl)cc1NC(=O)c1cc(I)cc(I)c1O (centres undefined) [Closantel] | -0.03
C[C@@H]1CC[C@H]2[C@@H](C)C(=O)O[C@@H]3O[C@@]4(C)CC[C@@H]1[C@]32OO4 [Artemisinin] | -0.66
CCOC(=O)Nc1ccc(NCc2ccc(F)cc2)cc1N [Retigabine 2HCl] | -0.52
CN(C)[C@@H]1C(=O)C(C(N)=O)=C(O)[C@@]2(O)C(=O)C3=C(O)c4c(O)ccc(Cl)c4[C@@](C)(O)[C@H]3C[C@@H]12 [Chlortetracycline HCl] | -0.66
N#Cc1nn(-c2c(Cl)cc(C(F)(F)F)cc2Cl)c(N)c1[S+]([O-])C(F)(F)F (centres undefined) [Fipronil] | -0.68
NCC(O)c1ccc(O)cc1 (racemic) [(+,-)-Octopamine HCl] | -0.79
CC(C)=CCOc1c2occc2cc2ccc(=O)oc12 [Imperatorin] | 0.52
CN(C)C(=O)Oc1ccc[n+](C)c1 [Pyridostigmine Bromide] | 0.25
C[N+]12CCC(CC1)C(OC(=O)C(O)(c1ccccc1)c1ccccc1)C2 (centres undefined) [Clidinium Bromide] | -0.38
CC(=O)OCC1=C(C(=O)O)N2C(=O)C(N)C2SC1 (centres undefined) [7-Aminocephalosporanic acid] | 0
CCN(C)C(=O)Oc1cccc([C@H](C)N(C)C)c1 [Rivastigmine Tartrate] | -0.84
C[N+]1(C)[C@@H]2C[C@@H](OC(=O)[C@H](CO)c3ccccc3)C[C@H]1[C@@H]1O[C@@H]12 [Methscopolamine] | 1.32
C[C@H]1O[C@H](O[C@H]2[C@H](O)[C@@H](O)[C@@H](O)[C@H](O)[C@@H]2O)[C@@H](N)C[C@@H]1NC(=N)C(=O)O [Kasugamycin hydrochloride] | -0.17

Compound | z-score of subpopulation abundance
N[C@@H]1C[C@H]1c1ccccc1 [Tranylcypromine (2-PCPA) HCl] | -0.34
CC(C)(O)C(Cl)(Cl)Cl [Chlorobutanol] | 0.14
C=CCN1C[C@H](C(=O)N(CCCN(C)C)C(=O)NCC)C[C@@H]2c3cccc4[nH]cc(c34)C[C@H]21 [Cabergoline] | -0.17
CN(C)[C@@H]1C(=O)C(C(N)=O)=C(O)[C@@]2(O)C(=O)C3=C(O)c4c(O)cccc4[C@@](C)(O)[C@H]3C[C@@H]12 [Tetracycline HCl] | 0.64
CC[N+](C)(CC)CCOC(=O)C(O)(c1ccccc1)c1ccccc1 [Methylbenactyzine Bromide] | -0.66
O=C(O[C@H]1C[C@H]2CC[C@@H](C1)[N+]21CCCC1)C(O)(c1ccccc1)c1ccccc1 [Trospium chloride] | -0.43
CN1[C@@H]2CC[C@H]1C[C@@H](OC(=O)[C@H](CO)c1ccccc1)C2 [Hyoscyamine] | -0.14
O=c1cccc2n1C[C@@H]1CNC[C@H]2C1 [Cytisine] | -0.6
CCN(CC)CCOC(=O)C(O)(c1ccccc1)c1ccccc1 [Benactyzine hydrochloride] | 0.21
Cc1cc(O)ccc1Cl [Chlorocresol] | -0.48
C=CC[C@]1(O)CC[C@H]2[C@@H]3CCC4=CC(=O)CCC4=C3C=C[C@@]21C [Altrenogest] | -0.72
Oc1cccc2cccnc12 [8-Hydroxyquinoline] | -1.16
COC(=O)C1=CCCN(C)C1 [Arecoline HBr] | 0.61
CN1[C@@H]2C[C@@H](OC(=O)[C@H](CO)c3ccccc3)C[C@H]1[C@@H]1O[C@@H]12 [Scopolamine HBr] | -0.95
O=[N+]([O-])C(Br)(CO)CO [Bronopol] | -0.1
NC(=O)CN1CCCC1=O [Piracetam] | 0.74
COc1cc2c(cc1OC)C1CC(=O)C(CC(C)C)CN1CC2 (centres undefined) [Tetrabenazine (Xenazine)] | -0.68

From the supplement of paper PMC8975748
